From PubChem BioAssay (EPA / NIEHS)
Calls of active or inactive are those of the source. How the source made its calls: active means hit-call score of the fitted dose curve at least 0.9, where 1 is the maximum; inactive means score below 0.9.

assay: CEETOX_H295R_ESTRONE: CeeTox H295R High-throughput Steroidogenesis Assay for Estrone (AID 2283441); details: actives raise or lower the signal;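 further: estrone secreted into medium measured by LC-MS/MS after dansyl derivatization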;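 on AC50: human adrenal H295R cells prestimulated with forskolin for two days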
Method: CEETOX_H295R is a cell-based, multiplexed-readout assay that uses H295R, a human adrenal gland cell line, with measurements taken at 48 hours after chemical dosing in a 96-well plate.CEETOX_H295R_ESTRONE is one of 23 assay component(s) measured or calculated from the CEETOX_H295R assay. It is designed to make measurements of hormone induction, a form of inducible reporter, as detected with absorbance signals by HPLC-MS-MS technology.Data from the assay component CEETOX_H295R_ESTRONE was analyzed into 1 assay endpoint. This assay endpoint, CEETOX_H295R_ESTRONE, was analyzed with bidirectional fitting relative to DMSO as the negative control and baseline of activity. Using a type of inducible reporter, gain or loss-of-signal activity using HPLC-MS-MS was used to understand synthesis of Estrone in H295R cell line at 48hr of chemical exposure. To generalize the intended target to other relatable targets, this assay endpoint is annotated to the steroid hormone intended target family, where the subfamily is estrogens.
Cell culture and media preparation procedures were conducted in accordance with OECD Test No. 456 guidelines, with minor modifications. H295R cells (ATCC CRL-2128) were expanded for 5 passages and frozen in batches in liquid nitrogen. Prior to the steroidogenesis assay, H295R cells were thawed and passed at least 4 times. The maximum passage was 10. […] After seeding cells into 96-well plates at 50-60% confluency, cells were allowed to adhere overnight. Prior to chemical testing, culture medium was replaced with 175 uL medium containing 10 uM forskolin to stimulate steroidogenesis for 48 hours. Following prestimulation, forskolin medium was replaced with medium containing test chemical solubilized in DMSO (ensuring a final concentration of 0.1% DMSO). Test chemicals were incubated for 48 hours, then the medium was removed and split into 2 vials containing approximately 75uL each, and stored at -80 C prior to hormone analysis. For steroid quantification, media samples were shipped to OpAns, LLC (Durham, NC) on dry ice, and samples were thawed to room temperature prior to liquid-liquid extraction. Steroid hormones were extracted from media samples using methyl tertbutyl ether (MTBE). An extra derivatization with dansyl chloride was included for estrogen (estrone and estradiol) detection only. Steroid hormones were separated by HPLC, eluted using a reverse phase C18 gradient with electrospray positive ionization, followed by quantification by tandem mass spectrometry (MS/MS). Data were acquired on a MassHunter Workstation Acquisition version B03.01 (Agilent Technologies, Inc.) and processed using MassHunter Quantitative Analysis for QQQ. Accuracy was determined for each hormone analyte from 3 standards to determine upper and lower limits of quantification (ULOQ and LLOQ, respectively) using a 7-point standard curve. Precision and accuracy of the extraction and quantification methods were calculated as the percent relative standard deviation (%RSD) of the spiked standards and percent spiked standard recovered, respectively. The goal was to achieve 100% accuracy (i.e., recover all spiked-in standard at quantification with minimal loss during run time) and good precision (i.e., have %RSD <15% to ensure reproducibility). Test medium was removed following chemical exposure, and cell viability was evaluated in the same wells by MTT. MTT procedures were as follows: after removal of test medium, 500 uL of 0.5 mg/ml of 3-[4,5-dimethylthiazol-2-y]2,5-diphenyltetrazoliumbromide solution was added to the cells. Following a 4-hour incubation at 37 C and 5% CO2 to allow formazan-crystal formation, the MTT solution was removed and blue formazan salt crystals were solubilized using 500uL anhydrous isopropanol with shaking for 20 minutes. Absorbance was read at 570 and 650nm using a Packard Fusion microplate reader. Background correction of absorbance units was used to determine percent change relative to controls. […] […]

Compound | outcome | AC50
COCC(=O)N(c1c(C)cccc1C)C(C)C(=O)OC (stereo not given) | inactive | –
COc1cc(Cl)c(OC)cc1Cl | inactive | –
COC(=O)NC(=S)Nc1ccccc1NC(=S)NC(=O)OC | inactive | –
O=C1C2CC=CCC2C(=O)N1SC(Cl)(Cl)Cl (stereo not given) | inactive | –
CCN(CC)C(=O)C(C)Oc1cccc2ccccc12 (stereo not given) | inactive | –
CC(C)Nc1nc(Cl)nc(NC(C)C)n1 | – | 23.1 µM (active)
COCc1cnc(C2=NC(C)(C(C)C)C(=O)N2)c(C(=O)O)c1 (stereo not given) | inactive | –
CC1(C)CCC(=Cc2ccc(Cl)cc2)C1(O)Cn1cncn1 (stereo not given) | inactive | –
N#Cc1c(Cl)cccc1Cl | inactive | –
CCOC(=O)C(C)OC(=O)c1cc(Oc2ccc(C(F)(F)F)cc2Cl)ccc1[N+](=O)[O-] (stereo not given) | inactive | –
Nc1cnn(-c2ccccc2)c(=O)c1Cl | inactive | –
CN/C(=N\[N+](=O)[O-])NCc1cnc(Cl)s1 | inactive | –
CCOc1cc(C(C)(C)C)ccc1C1COC(c2c(F)cccc2F)=N1 (stereo not given) | inactive | –
CCC(C)n1c(=O)[nH]c(C)c(Br)c1=O (stereo not given) | inactive | –
COP(=S)(OC)Oc1ccc([N+](=O)[O-])c(C)c1 | inactive | –
CC(C)(C)C(=O)C(Oc1ccc(Cl)cc1)n1cncn1 (stereo not given) | – | 41.2 µM (active)
CCOc1nc(C(Cl)(Cl)Cl)ns1 | inactive | –
CC(C)Oc1cccc(NC(=O)c2ccccc2C(F)(F)F)c1 | inactive | –
CC1(C)CON(Cc2ccccc2Cl)C1=O | inactive | –
COP(=S)(OC)SCn1nnc2ccccc2c1=O | inactive | –
CC1(C)C(C=C(Cl)Cl)C1C(=O)OC(C#N)c1cccc(Oc2ccccc2)c1 (stereo not given) | inactive | –
CCCC(=NOCC)C1=C(O)CC(CC(C)SCC)CC1=O (stereo not given) | – | 0.554 µM (active)
CCNP(=S)(OC)O/C(C)=C/C(=O)OC(C)C (stereo not given) | inactive | –
O=C(Nc1ccccc1-c1ccc(Cl)cc1)c1cccnc1Cl | inactive | –
Cc1c(COC(=O)[C@@H]2[C@H](/C=C(\Cl)C(F)(F)F)C2(C)C)cccc1-c1ccccc1 | inactive | –
Cc1nc(N(C)C)nc(OC(=O)N(C)C)c1C | inactive | –
CCSC(=O)N1CCCCCC1 | inactive | –
CCN(CC)c1nc(C)cc(OP(=S)(OC)OC)n1 | – | 1.62 µM (active)
Clc1nc(Cl)nc(Nc2ccccc2Cl)n1 | inactive | –
CCCN(CC)CC1COC2(CCC(C(C)(C)C)CC2)O1 (stereo not given) | inactive | –
